Source: PubChem BioAssay (National Center for Advancing Translational Sciences (NCATS))
Marburg entry inh: inhibitors of Marburg virus binding or cell entry. Marburg virus pseudotyped entry inhibition, cell reporter. Potency, µM (highest dose often 37.8 µM), for inactives: at the top dose activity change, negative = inhibition, usual class: inhibitors. actives 1.8% (n = 300,000). AID 540276; calls by dose curve; tested in HEK293 cells
HCV inhibitor: HCV inhibition | Huh7.5.1 HCVcc-Cre infection, luciferase reporter, 44 h | Potency, µM (doses to about 41.8 µM), without a hit: at the highest dose activity change, negative = inhibition, usual class: inhibitors | actives 3.4% (n = 340,000)
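Antiviral activity was scored by luciferase reporter output from cells infected with HCVcc-Cre (~0.5 moi) in presence of compound, 44 h infection period, cells seeded 1,000/well 4 h prior.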
Sm TGR inh: S. mansoni TGR enzyme inhibition. purified TGR, DTNB reduction, TNB absorbance 405 nm. Potency, µM (doses to about 114 µM), for inactives: at the highest dose activity change, negative = inhibition, actives largely listed as inhibitors. actives 3% (n = 360,000); also: nearly all actives have a fitted effect of over 60% in size
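First, TGR (20 nM dispensed) and NADPH were mixed with compound. Second, a 15 min room-temperature incubation followed. Third, further NADPH and then DTNB were added to start the reaction. Finally, TNB absorbance was monitored kinetically.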
FMDV inh: blocks foot and mouth disease virus. FMDV antiviral cell-based qHTS. actives 1.2% (n = 410,000). Potency, µM (top dose mostly 57.9 µM), for inactives: at the top dose activity change, negative = inhibition, actives largely listed as inhibitors; calls by dose curve; tested in HEK293T cells; also: read-out not given here; nearly all actives have a fitted effect of over 45% in size
Lassa entry inh: blocks Lassa virus binding to or entry into cells. actives 1.2% (n = 300,000). Lassa virus pseudotype entry inhibition, cell reporter. Potency, µM (doses to about 37.9 µM), without a hit: top-dose activity change, negative = inhibition, hits mostly inhibitors; calls by dose curve; tested in HEK293 cells; also: nearly all actives have a fitted effect of over 50% in size
RE007 growth inh: less growth of the S. pombe RE007 Vpr strain | S. pombe RE007 Vpr strain, BacTiter-Glo ATP luminescence, 24 h | Potency, µM (doses to about 92.2 µM), for the others: top-dose activity change, negative = less growth, most hits filed as inhibitors | actives 0.21% (n = 360,000); active = well fitted falling curve with a large enough effect; inconclusive = small, poorly fitted or top-dose-only effect; inactive = no such curve, though single readings can be large or run the other way; also: nearly all actives have a fitted effect of over 50% in size
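Fission yeast RE007 carrying one integrated HIV-1 vpr copy, seeded at OD 0.01 in PMG+AL medium with 23 nL pinned compound. Grown 24 h at 30 degrees; viability read by BacTiter-Glo luminescence after 5 min.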
* marks the source's active call; other numbers are inactive results; ? = inconclusive; . = not tested or not shown; [ ] = another dose, or the depositor's remark. Compounds with a hit are over-represented: about 7.2% of the library has one in this group of screens. Unless noted, calls follow the shape of the dose curve; as a rule, active = well fitted curve in the direction sought with a large enough effect; inconclusive = small, poorly fitted or top-dose-only effect, or another doubt; inactive = no such curve, though single readings can be large; an effect the other way counts as inactive or inconclusive. % is scaled to controls: 0 for no effect and ±100 for the full control effect; potency is read from the fitted curve at half-maximal effect.

SMILES	Marburg entry inh	HCV inhibitor	Sm TGR inh	FMDV inh	Lassa entry inh	RE007 growth inh
Cc1cccc(NC(=O)CN2C(=O)COc3ccc(S(=O)(=O)N4CCC(C)CC4)cc32)c1C	.	.	-2%	1%	-5%[46.1 µM]	.
Cc1cc(N2CCOCC2)nc2ccc(NC(=O)CCC(=O)N3CCN(c4ccccc4)CC3)cc12	3%[46.1 µM]	?	-11%	0%	?	-3%
C=CCn1c(SCC(=O)NCCCC)nc2scc(-c3ccco3)c2c1=O	-18%	-26%	14µM*	-24%	-16%	-1%
COc1cc(-c2ccc(Cl)cn2)cc2c1OCCN(C(=O)c1ccccc1-n1cccn1)C2	.	.	.	-9%	.	.
CC1=NN(c2ccc(C)c(C)c2)C(=O)/C1=C\C=C\c1ccc([N+](=O)[O-])o1	3.5µM*	11µM*	0%	13µM*	7.1µM*	-1%
C=CCn1c(SCC(=O)NCCO)nc2sc(C)c(C)c2c1=O	-1%[46.1 µM]	-4%	21%	3.5µM*	8%	26%
COc1ccc2[nH]c(-c3ccc(C)cc3)cc(=O)c2c1	?	-8%	-16%	-34%	4.1µM*	0%
Cc1ccccc1NC(=O)CSc1ccc(-c2ccco2)nn1	?	11%	-13%	-24%	6%	-8%
CCOc1ccc(NC(=S)NCc2ccco2)cc1	?	-6%	-23%	35%	-1%[46.1 µM]	-13%
COCc1ccc(CN2Cc3ccccc3OC(c3ccccc3OC)C2)o1 (centres undefined)	.	.	.	-3%	.	.
COC(=O)[C@]1(C=C2c3ccccc3C[C@H](OC)[C@@H]2C)[C@@H]2CC=C[C@@H]21	-8%[14.2 µM]	.	.	.	.	.
CCN(c1ccccc1)S(=O)(=O)c1ccc(NC(=O)c2cc(=O)c3cc(C)cc(C)c3o2)cc1	?	.	26%	-18%	-4%[46.1 µM]	.
COc1ccc(S(=O)(=O)n2nc(OC(C)=O)cc2N)cc1	.	1%	25µM*	-19%	.	-9%
COC(=O)COc1ccc(/C=C2\C(=O)NC(=S)N(c3ccc(C)cc3)C2=O)cc1OC	.	2%	13µM*	-27%	.	10%
Cc1ccccc1C(=O)NCC(=O)Nc1ccc(C)c(S(=O)(=O)N2CCCCCC2)c1	?	8.9µM*	-23%	35µM*	?	-3%
Cc1sc2ncn(CC(=O)N3CCN(c4ccccc4F)CC3)c(=O)c2c1S(=O)(=O)N1CCN(c2ncccn2)CC1	-24%[46.1 µM]	.	6%	-28%	-4%[46.1 µM]	.
Cc1nn(Cc2ccc(C(=O)Nc3ccc(C(=O)OC(C)C)cc3)o2)c(C)c1Cl	?	?	?	.	?	1%
COc1cccc(CNCCCSc2nnnn2C)c1	4%[46.1 µM]	.	?	-4%	5%[46.1 µM]	.
CCOC(=O)Cc1ccc(NC(=O)N2CCc3c(sc4c3CCCC4)C2c2ccc(F)cc2)cc1 (centres undefined)	.	.	6%	-8%	0%[46.1 µM]	.
CCc1c(C)nc2nc(-c3ccccc3)nn2c1NCc1ccc(C)cc1	?	.	-20%	-21%	-26%[46.1 µM]	.
CCOP(=S)(OCC)N1CCOCCOCCN(P(=S)(OCC)OCC)CCOCCOCC1	10µM*	-16%	-14%	-14%	?	-7%
CC(C)c1ccc(NC(=O)C2CCCN(S(=O)(=O)c3ccc4c(c3)C(C)(C)C(=O)N4C)C2)cc1 (centres undefined)	.	13µM*	-30%	?	.	1%
O=C(Nc1ccc(C(F)(F)F)cc1)C1(c2cccs2)CCOCC1	.	.	7%	0%	-22%[46.1 µM]	.
O=C(Nc1cccc(N2C(=O)C=CC2=O)c1)c1cccs1	.	?	0.4µM*	.	.	.
CC(C)C[C@H]1CNC(=S)N1CC1CCCN1C[C@H](CC(C)C)N1C[C@H](Cc2ccc(O)cc2)N(CC2CCCCC2)C1=S (some centres undefined)	.	10µM*	.	-27%	.	10%
SMILES	Marburg entry inh	HCV inhibitor	Sm TGR inh	FMDV inh	Lassa entry inh	RE007 growth inh
Cc1oc2ncn(C)c(=O)c2c1C(=O)N(C)c1ccccc1F	.	.	8%	4%	?	.
CCOc1ccc(N(CC(=O)Nc2ccc(C)cc2)S(=O)(=O)c2c(C)noc2C)cc1	-5%	-24%	-12%	0%	.	18%
Cc1oc2cc(Br)c(O)c(Br)c2c1-c1ccccc1	?	?	10µM*	26%	3%	?
COc1ccc(NC(=O)c2cc3c(-c4ccccc4F)nn(C)c3s2)c(OC)c1	9%[46.1 µM]	.	0%	0%	-27%[46.1 µM]	.
Cc1cccc(Cl)c1NC(=O)N1CCCN(c2nc3ccc(Cl)cc3s2)CC1	.	7.1µM*	9%	?	.	-15%
O=C(/C=C/c1ccccc1Cl)Nc1ccccc1	10µM*	?	11%	-16%	?	?
O=C(Nc1cccc(-c2nnc(-c3ccccc3)o2)c1)C1CC1	?	14µM*	.	49%	-17%	2%
Cc1ccc(Cn2ncc3c(N4CCN(Cc5ccc(Cl)cc5)CC4)ncnc32)cc1	2.8µM*	4.5µM*	?	?	?	-9%
